Bioassay records from PubChem.
An excerpt weighted towards active compounds, which were near 14% of everything screened.
Lassa entry inh – qHTS for Inhibitors of binding or entry into cells for Lassa Virus; Lassa virus pseudotype entry inhibition, cell reporter; Potency, µM (titrated, usually from 37.9 µM), for the others: at the top dose activity change, negative = inhibition, most hits filed as inhibitors; 1.2% of 300,000 active; AID 540256, 2011; calls by dose curve; tested in HEK293 cells; also: potency is read from the fitted curve at half-maximal effect; nearly all actives have a fitted effect of over 50% in size
MARV entry inh – qHTS for inhibitors of binding or entry into cells for Marburg Virus | Marburg virus pseudotyped entry inhibition, cell reporter | Potency, µM (top dose mostly 37.8 µM), for the others: top-dose activity change, negative = inhibition, most hits filed as inhibitors | 1.8% of 300,000 active; calls by dose curve; tested in HEK293 cells; also: potency is read from the fitted curve at half-maximal effect
HCMV antiviral – qHTS Assay for inhibitors of the human cytomegalovirus (HCMV); HFF cells, HCMV-luciferase reporter, 72 h; stronger effect = lower value; activity change, negative = inhibition, % at 57.5 µM; 4.5% of 410,000 active; AID 1259415, 2018; in the data active = activity change below about -60%; inconclusive = no clear call, values can overlap the other calls; inactive = above about -39%
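Compounds were evaluated in HFFs infected with an HCMV luciferase reporter virus (MOI 1 PFU/cell). Luciferase in lysates collected 72 h post infection served as the replication measure.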
Pf growth 48h – Primary qHTS for delayed death inhibitors of the malarial parasite plastid, 48 hour incubation | Potency, µM (doses to about 28.7 µM), for inactives: at the top dose activity change, negative = inhibition, usual class: inhibitors | P. falciparum luciferase growth in erythrocytes, 48 h | 5.9% of 310,000 active; also: potency is read from the fitted curve at half-maximal effect
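Growth was read as firefly luciferase luminescence after a 48 h, 37 C, 5% CO2 exposure of compounds to reporter-bearing P. falciparum cultures (0.1% parasitemia, 2% hematocrit final) in Albumax-supplemented RPMI 1640.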
Pf growth 96h – Primary qHTS for delayed death inhibitors of the malarial parasite plastid, 96 hour incubation; P. falciparum luciferase reporter growth, 96 h; Potency, µM (series often up to 28.7 µM), inactives show at the highest dose activity change, negative = inhibition, most hits filed as inhibitors; 6.9% of 320,000 active; AID 504834, 2011; also: potency is read from the fitted curve at half-maximal effect
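Two parasite generations (96 h, 37 C, 5% CO2) of compound exposure in infected erythrocytes (0.05% parasitemia, 2% hematocrit). Luciferase-reporter P. falciparum; decreased luminescence indicates inhibited growth, aimed at apicoplast-acting delayed death.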
HCV inhibitor – qHTS Assay for Inhibitors of Hepatitis C Virus (HCV) | Huh7.5.1 HCVcc-Cre infection, luciferase reporter, 44 h | Potency, µM (doses to about 41.8 µM), for inactives: at the top dose activity change, negative = inhibition, most hits filed as inhibitors | 3.4% of 340,000 active | AID 651820, 2012; also: potency is read from the fitted curve at half-maximal effect
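Cells (1,000/well) were plated 4 h before compound, then infected with HCVcc-Cre virus (~0.5 moi). After 44 h further culture, infection was read as luciferase luminescence following a 15 min substrate incubation at room temperature.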
* hit, by the source's call; ? = inconclusive; . = no result given; + = active, no number; [ ] = dose if it differs, or a comment. Unless noted, calls follow the shape of the dose curve; as a rule, active = well fitted inhibition curve with a large enough effect; inconclusive = small, poorly fitted or top-dose-only effect, or another doubt; inactive = no such curve, though single readings can be large or run the other way. % is scaled to controls: 0 for no effect and ±100 for the full control effect.

SMILES	Lassa entry inh	MARV entry inh	HCMV antiviral	Pf growth 48h	Pf growth 96h	HCV inhibitor
Cc1cccc(NC(=O)CSc2ccc(-c3ccccn3)nn2)c1	-8.9%[46.1 µM]	.	-105.3*	.	.	.
c1ccc(COc2ncnc3c2ncn3CCCNCCN2CCOCC2)cc1	.	.	-6.9	.	.	7.8%
Cc1oc2c(cc(NS(=O)(=O)c3ccc(C(C)C)cc3)c3ccccc32)c1C(=O)O	22.8%[46.1 µM]	?	25.4	17.2%	?	7.0%
c1ccc(Oc2ccccc2-c2cc(NCCc3cccnc3)n3nccc3n2)cc1	.	.	26.2	.	.	.
O=[N+]([O-])c1ccc(Nc2ccccc2O)c2nonc12	.	.	-60.6*	?	-0.9%	-6.6%
Nc1[nH]c2cc([N+](=O)[O-])ccc2c1-c1ccccn1	-29.3%[46.1 µM]	-24.6%[46.1 µM]	19.5	?	?	12.6µM*
COC(=O)C1=C(C)N(CCC(C)O)C(=O)N(C(C)=O)C1c1ccccc1 (stereo not drawn)	?	5.4%[14.2 µM]	.	.	.	.
O=C(N1CCOCC1)N1CCN(c2nc(-c3ccc(F)cc3)cs2)CC1	?	1.0%	-14.6	-12.1%	7.38µM*	-22.4%
COC(=O)c1[nH]c2cc(OC)ccc2c1NC(=O)c1c(F)cccc1F	.	.	-15.7	-10.0%	?	12.6µM*
Cc1ccc(-n2c(=O)c3c(c4cc(C)ccc4n3C)n(CC(=O)NCCC3=CCCCC3)c2=O)cc1	16.0%[46.1 µM]	.	27.4	.	.	.
CN1C(=O)C(=Cc2ccc(N3CCOCC3)o2)C(=O)N(C)C1=O	-5.8%	?	-19.7	23.9%	-6.2%	7.9%
COc1ccc(CCCc2nnc(SCC(=O)Nc3nc(C)cs3)n2C)cc1C	-25.3%	2.2%	22.3	13.1µM*	.	16.9%
Cc1ccc(C(=O)c2oc3ccccc3c2NC(=O)c2cc(-c3ccccc3)on2)cc1	-3.8%[46.1 µM]	7.0%[46.1 µM]	-7.0	.	.	.
Nc1nonc1-n1nnc(C(=O)N/N=C/c2ccc(O)cc2)c1CN1CCCCCC1	.	.	-61.1*	.	.	10.9%
COC(=O)c1ccc(OC)c(CN2CCCN(Cc3ccc(C)cc3)S2(=O)=O)c1	2.0%[46.1 µM]	.	+	.	.	.
CCCNC(=O)C1(C)CCCN(Cc2ccccc2N(C)C)C1 (stereo not drawn)	.	.	13.6	.	.	.
COc1ccc2cc(CN(CC3CCCO3)C(=S)NCc3ccco3)c(=O)[nH]c2c1 (stereo not drawn)	2.1%	-6.8%[46.1 µM]	-12.6	9.28µM*	26.0%	-0.5%
CCOC(=O)C1CCN(S(=O)(=O)c2ccc3[nH]c(=O)c(=O)[nH]c3c2)CC1	-3.0%	2.4%[46.1 µM]	-1.6	-23.3%	8.9%	22.0%
Cc1cccc(C(=O)NCC(=O)NC2CCN(Cc3ccccc3)CC2)c1	-0.2%	14.3%	-6.4	.	.	4.9%
O=C(Cc1ccc(-c2ccccc2)cc1)NCCS(=O)(=O)N1CCN(c2ccc(F)cc2)CC1	-9.1%[46.1 µM]	.	?	.	.	.
CN(C)C(Cc1ccccc1)C(=O)c1ccc(-c2ccccc2)cc1 (stereo not drawn)	-9.5%	?	23.7	.	?	5.3%
O=S(=O)(NCCc1ccc(F)cc1)c1ccccc1Br	-9.9%[46.1 µM]	.	.	.	.	.
Cc1ccc(NC(=S)NCc2ccc(S(N)(=O)=O)cc2)cc1Cl	16.5%	-5.0%[46.1 µM]	-80.9*	-37.4%[5.75 µM]	21.6%	-28.7%
COc1ccc(C(=O)Nc2ccc(S(=O)(=O)N(Cc3ccccc3)c3ccccc3)cc2)cc1	-26.6%[46.1 µM]	?	?	.	.	.
C[C@@H]1CN([C@@H](C)CO)C(=O)CCCn2nncc2CO[C@@H]1CN(C)C(=O)NC1CCCCC1	.	.	17.1	.	.	.
SMILES	Lassa entry inh	MARV entry inh	HCMV antiviral	Pf growth 48h	Pf growth 96h	HCV inhibitor
CSc1nc2c(c(=O)n1Cc1ccccc1)SC(C)C2 (stereo not drawn)	9.5%	-14.6%	-2.0	11.7µM*	-11.9%	-1.2%
CCN(CC)C(=O)Oc1ccc2ccccc2c1Br	?	?	-88.9*	188.0%	-12.6%	?
COC(=O)c1ccc(NCc2cc(O)ccc2O)cc1O	20µM*	?	-6.5	.	.	?
O=C(NCc1cccnc1)c1cc(C2CCCCN2S(=O)(=O)c2cccs2)on1 (stereo not drawn)	.	.	-28.9	.	.	.
CC(C)c1nc(N2CCN(C(=O)c3ccccc3)CC2)c(C#N)c2c1COC(C)(C)C2	?	11.6µM*	-4.9	10.4µM*	231.0%	?
CC(=O)NC1C(=O)N(Cc2ccccc2)c2ccc(Br)cc21 (stereo not drawn)	.	.	0.0	40.2%	?	1.7%
CCOC(=O)C1=C(C)NC2=C(C(=O)C(C(=O)OCC)C(c3cccc(OC)c3)C2)C1c1ccccn1 (stereo not drawn)	-17.4%	1.2%	-18.0	8.28µM*	5.86µM*	21.4%
Cc1cc(Cl)ccc1C(=O)C1CCCN(C(=O)/C=C/c2cnn(C)c2)C1 (stereo not drawn)	.	.	-1.5	8.1%	4.15µM*	13.5%
O=C(Nc1ccc(Oc2ccccc2)cc1)c1cnc2n(c1=O)CCS2	.	.	-85.8*	.	13.1µM*	?
CN(Cc1ccccc1)Cc1nc2c(c(=O)n(C)c(=O)n2C)n1CCc1ccccc1	14.2%	?	-39.2	.	.	35.5µM*
